Data: ChEMBL document CHEMBL1961873, “Compounds: GSK PKIS; Assays: Nanosyn kinase panel” (2012)

Assays:
[1] = molecular target: Rho-associated protein kinase 1 (Homo sapiens) (UniProt Q13464); settings: at 1 µM;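 further: reported values are mean percent inhibition of ROCK1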
[2] = molecular target: Rho-associated protein kinase 2 (Homo sapiens) (UniProt O75116); settings: at 0.1 µM
[3] = molecular target: Rho-associated protein kinase 2 (Homo sapiens) (UniProt O75116); settings: at 1 µM
[4] = molecular target: Ribosomal protein S6 kinase alpha-1 (Homo sapiens) (UniProt Q15418); settings: at 0.1 µM
[5] = molecular target: Ribosomal protein S6 kinase alpha-1 (Homo sapiens) (UniProt Q15418); settings: at 1 µM
[6] = molecular target: Ribosomal protein S6 kinase alpha-3 (Homo sapiens) (UniProt P51812); settings: at 0.1 µM
[7] = molecular target: Ribosomal protein S6 kinase alpha-3 (Homo sapiens) (UniProt P51812); settings: at 1 µM
[8] = molecular target: Ribosomal protein S6 kinase alpha-2 (Homo sapiens) (UniProt Q15349); settings: at 0.1 µM
[9] = molecular target: Ribosomal protein S6 kinase alpha-2 (Homo sapiens) (UniProt Q15349); settings: at 1 µM
[10] = molecular target: Ribosomal protein S6 kinase alpha-6 (Homo sapiens) (UniProt Q9UK32); settings: at 0.1 µM
[11] = molecular target: Ribosomal protein S6 kinase alpha-6 (Homo sapiens) (UniProt Q9UK32); settings: at 1 µM
[12] = molecular target: T1, Serine/threonine-protein kinase Sgk1 (Homo sapiens) (UniProt O00141); settings: at 0.1 µM
T1 sequence (whole entry): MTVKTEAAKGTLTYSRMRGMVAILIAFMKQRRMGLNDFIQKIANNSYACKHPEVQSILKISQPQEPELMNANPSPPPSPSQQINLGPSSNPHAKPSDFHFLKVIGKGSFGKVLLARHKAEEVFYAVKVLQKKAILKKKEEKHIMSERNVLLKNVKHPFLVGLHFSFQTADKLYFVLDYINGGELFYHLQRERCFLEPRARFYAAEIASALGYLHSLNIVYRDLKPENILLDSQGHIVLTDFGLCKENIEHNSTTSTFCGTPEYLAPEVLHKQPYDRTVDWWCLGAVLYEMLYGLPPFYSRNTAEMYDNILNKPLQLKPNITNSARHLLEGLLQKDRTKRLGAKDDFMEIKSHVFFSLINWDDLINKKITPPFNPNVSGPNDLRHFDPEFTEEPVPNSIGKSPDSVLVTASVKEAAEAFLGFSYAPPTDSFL

[13] = molecular target: T1, Serine/threonine-protein kinase Sgk1 (Homo sapiens); settings: at 1 µM
[14] = molecular target: T2, Serine/threonine-protein kinase Sgk2 (Homo sapiens) (UniProt Q9HBY8); settings: at 0.1 µM
T2 sequence (whole entry): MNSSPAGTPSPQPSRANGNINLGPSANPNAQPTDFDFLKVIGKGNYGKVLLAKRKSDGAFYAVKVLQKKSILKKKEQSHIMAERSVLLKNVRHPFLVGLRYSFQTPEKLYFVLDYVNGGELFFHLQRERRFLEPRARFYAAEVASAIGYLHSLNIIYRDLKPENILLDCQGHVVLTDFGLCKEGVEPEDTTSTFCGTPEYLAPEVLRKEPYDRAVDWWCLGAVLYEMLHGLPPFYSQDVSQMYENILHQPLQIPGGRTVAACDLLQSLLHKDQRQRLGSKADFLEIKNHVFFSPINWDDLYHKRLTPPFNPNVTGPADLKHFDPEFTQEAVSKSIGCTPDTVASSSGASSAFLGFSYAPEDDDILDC

[15] = molecular target: T2, Serine/threonine-protein kinase Sgk2 (Homo sapiens); settings: at 1 µM
[16] = molecular target: T3, Serine/threonine-protein kinase Sgk3 (Homo sapiens) (UniProt Q96BR1); settings: at 0.1 µM
T3 sequence (whole entry): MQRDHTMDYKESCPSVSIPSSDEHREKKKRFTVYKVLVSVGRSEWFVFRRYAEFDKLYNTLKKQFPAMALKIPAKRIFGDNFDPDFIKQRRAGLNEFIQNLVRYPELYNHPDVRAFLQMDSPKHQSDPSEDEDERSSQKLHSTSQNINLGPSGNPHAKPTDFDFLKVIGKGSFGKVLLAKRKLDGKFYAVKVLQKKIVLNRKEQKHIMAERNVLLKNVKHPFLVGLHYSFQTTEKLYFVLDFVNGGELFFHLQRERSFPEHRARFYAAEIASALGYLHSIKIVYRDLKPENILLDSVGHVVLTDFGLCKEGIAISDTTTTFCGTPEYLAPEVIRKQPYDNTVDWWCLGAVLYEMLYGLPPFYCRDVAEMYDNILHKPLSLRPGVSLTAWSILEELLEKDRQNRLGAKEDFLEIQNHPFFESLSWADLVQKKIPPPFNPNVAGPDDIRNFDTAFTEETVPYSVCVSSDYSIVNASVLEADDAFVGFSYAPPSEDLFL

[17] = molecular target: T3, Serine/threonine-protein kinase Sgk3 (Homo sapiens); settings: at 1 µM
[18] = molecular target: 5'-AMP-activated protein kinase catalytic subunit alpha-1 (Homo sapiens) (UniProt Q13131); settings: at 0.1 µM
[19] = molecular target: 5'-AMP-activated protein kinase catalytic subunit alpha-1 (Homo sapiens) (UniProt Q13131); settings: at 1 µM
[20] = molecular target: 5'-AMP-activated protein kinase catalytic subunit alpha-2 (Homo sapiens) (UniProt P54646); settings: at 0.1 µM;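 further: mean inhibition measured on the AMPK complex of alpha2, beta1 and gamma1 subunits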
5'-AMP-activated protein kinase catalytic subunit alpha-2 (Homo sapiens), sequence (P54646 whole entry, looked up): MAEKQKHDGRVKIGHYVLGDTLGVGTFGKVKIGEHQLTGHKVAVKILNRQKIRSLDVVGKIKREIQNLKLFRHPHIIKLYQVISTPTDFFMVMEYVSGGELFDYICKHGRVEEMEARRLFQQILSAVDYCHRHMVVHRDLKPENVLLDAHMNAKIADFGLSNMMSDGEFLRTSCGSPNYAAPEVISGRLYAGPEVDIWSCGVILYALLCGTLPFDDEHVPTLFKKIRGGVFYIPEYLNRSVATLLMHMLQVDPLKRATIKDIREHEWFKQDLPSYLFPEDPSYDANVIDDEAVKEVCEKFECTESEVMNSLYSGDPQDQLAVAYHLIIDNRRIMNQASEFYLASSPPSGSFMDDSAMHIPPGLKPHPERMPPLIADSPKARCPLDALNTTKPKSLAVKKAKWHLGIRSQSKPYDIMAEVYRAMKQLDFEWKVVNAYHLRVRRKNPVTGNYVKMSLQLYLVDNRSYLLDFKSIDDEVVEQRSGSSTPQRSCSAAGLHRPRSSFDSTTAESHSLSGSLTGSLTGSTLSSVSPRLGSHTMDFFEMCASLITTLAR

Ribosomal protein S6 kinase alpha-2 (Homo sapiens), sequence (Q15349 whole entry): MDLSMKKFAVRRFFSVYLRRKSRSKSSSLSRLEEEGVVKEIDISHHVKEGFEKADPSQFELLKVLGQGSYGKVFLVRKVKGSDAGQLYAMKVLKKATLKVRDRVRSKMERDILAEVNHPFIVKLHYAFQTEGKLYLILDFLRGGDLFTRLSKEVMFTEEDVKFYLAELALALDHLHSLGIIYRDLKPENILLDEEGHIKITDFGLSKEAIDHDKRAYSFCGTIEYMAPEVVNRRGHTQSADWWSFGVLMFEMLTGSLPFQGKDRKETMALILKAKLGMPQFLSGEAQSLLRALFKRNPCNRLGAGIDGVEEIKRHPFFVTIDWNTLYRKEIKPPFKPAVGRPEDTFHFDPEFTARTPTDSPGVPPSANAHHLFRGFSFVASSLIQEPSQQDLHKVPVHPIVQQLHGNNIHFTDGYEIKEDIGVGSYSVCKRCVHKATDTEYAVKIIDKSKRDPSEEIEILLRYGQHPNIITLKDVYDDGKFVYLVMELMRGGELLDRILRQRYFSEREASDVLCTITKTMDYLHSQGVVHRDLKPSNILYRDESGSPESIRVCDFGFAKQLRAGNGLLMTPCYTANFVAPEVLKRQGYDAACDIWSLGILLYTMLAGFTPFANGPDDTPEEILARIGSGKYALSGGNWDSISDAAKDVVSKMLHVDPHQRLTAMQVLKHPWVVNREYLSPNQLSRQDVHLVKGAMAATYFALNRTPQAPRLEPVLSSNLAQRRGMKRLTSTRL
Rho-associated protein kinase 2 (Homo sapiens), sequence (O75116 whole entry, looked up): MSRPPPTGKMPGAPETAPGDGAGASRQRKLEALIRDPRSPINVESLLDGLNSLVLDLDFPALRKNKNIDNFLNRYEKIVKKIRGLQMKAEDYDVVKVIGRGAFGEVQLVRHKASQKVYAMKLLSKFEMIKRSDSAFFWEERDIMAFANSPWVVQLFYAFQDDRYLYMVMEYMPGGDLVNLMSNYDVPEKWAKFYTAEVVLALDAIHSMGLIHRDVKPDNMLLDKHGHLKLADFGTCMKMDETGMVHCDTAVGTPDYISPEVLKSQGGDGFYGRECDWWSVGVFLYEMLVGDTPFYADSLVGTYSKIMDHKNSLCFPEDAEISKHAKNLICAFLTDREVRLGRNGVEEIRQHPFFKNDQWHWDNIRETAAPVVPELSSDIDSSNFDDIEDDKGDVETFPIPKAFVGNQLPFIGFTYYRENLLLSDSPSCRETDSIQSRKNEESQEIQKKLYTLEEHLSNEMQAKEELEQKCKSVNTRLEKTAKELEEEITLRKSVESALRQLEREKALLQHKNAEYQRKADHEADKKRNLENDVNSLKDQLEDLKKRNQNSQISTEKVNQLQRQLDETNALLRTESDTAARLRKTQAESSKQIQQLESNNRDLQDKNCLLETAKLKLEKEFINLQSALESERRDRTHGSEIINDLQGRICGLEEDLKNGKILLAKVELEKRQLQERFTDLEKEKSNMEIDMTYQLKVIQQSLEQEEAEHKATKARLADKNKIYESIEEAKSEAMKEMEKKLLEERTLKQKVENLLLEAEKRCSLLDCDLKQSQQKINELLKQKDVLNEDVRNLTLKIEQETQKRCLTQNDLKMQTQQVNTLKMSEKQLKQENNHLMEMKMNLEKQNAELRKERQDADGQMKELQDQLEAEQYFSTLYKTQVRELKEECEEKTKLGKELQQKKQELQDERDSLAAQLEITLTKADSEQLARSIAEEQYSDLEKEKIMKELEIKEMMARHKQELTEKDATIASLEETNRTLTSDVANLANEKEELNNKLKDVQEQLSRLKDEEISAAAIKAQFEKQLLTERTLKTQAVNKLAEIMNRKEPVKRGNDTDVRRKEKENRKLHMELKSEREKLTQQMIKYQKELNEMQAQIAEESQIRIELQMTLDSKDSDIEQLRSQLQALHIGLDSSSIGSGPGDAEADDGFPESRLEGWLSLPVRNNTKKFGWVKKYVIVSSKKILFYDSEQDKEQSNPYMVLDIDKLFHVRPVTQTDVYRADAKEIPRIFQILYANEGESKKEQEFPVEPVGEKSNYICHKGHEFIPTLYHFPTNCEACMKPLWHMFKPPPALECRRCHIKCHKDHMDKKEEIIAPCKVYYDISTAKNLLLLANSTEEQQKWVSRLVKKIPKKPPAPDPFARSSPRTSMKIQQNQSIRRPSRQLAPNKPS
Ribosomal protein S6 kinase alpha-3 (Homo sapiens), sequence (P51812 whole entry): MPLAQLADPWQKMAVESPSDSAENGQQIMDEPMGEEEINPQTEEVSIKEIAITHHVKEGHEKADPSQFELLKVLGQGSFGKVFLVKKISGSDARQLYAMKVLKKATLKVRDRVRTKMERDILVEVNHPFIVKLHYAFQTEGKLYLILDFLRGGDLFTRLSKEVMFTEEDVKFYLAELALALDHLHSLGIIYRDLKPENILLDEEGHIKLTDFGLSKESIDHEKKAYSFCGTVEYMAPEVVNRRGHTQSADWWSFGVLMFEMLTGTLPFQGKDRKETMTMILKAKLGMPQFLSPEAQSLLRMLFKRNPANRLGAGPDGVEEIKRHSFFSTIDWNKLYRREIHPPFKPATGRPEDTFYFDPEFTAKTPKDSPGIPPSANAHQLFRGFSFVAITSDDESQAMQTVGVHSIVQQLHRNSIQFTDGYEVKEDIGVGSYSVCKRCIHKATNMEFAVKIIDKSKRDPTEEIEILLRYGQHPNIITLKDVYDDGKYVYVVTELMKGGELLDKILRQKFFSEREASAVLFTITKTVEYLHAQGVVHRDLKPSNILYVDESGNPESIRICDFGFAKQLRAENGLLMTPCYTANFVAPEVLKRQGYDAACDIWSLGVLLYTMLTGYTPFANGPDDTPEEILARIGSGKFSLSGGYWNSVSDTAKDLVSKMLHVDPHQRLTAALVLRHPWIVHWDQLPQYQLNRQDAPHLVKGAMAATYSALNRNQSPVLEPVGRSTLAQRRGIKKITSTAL
Rho-associated protein kinase 1 (Homo sapiens), sequence (Q13464 2-1354 limits assumed): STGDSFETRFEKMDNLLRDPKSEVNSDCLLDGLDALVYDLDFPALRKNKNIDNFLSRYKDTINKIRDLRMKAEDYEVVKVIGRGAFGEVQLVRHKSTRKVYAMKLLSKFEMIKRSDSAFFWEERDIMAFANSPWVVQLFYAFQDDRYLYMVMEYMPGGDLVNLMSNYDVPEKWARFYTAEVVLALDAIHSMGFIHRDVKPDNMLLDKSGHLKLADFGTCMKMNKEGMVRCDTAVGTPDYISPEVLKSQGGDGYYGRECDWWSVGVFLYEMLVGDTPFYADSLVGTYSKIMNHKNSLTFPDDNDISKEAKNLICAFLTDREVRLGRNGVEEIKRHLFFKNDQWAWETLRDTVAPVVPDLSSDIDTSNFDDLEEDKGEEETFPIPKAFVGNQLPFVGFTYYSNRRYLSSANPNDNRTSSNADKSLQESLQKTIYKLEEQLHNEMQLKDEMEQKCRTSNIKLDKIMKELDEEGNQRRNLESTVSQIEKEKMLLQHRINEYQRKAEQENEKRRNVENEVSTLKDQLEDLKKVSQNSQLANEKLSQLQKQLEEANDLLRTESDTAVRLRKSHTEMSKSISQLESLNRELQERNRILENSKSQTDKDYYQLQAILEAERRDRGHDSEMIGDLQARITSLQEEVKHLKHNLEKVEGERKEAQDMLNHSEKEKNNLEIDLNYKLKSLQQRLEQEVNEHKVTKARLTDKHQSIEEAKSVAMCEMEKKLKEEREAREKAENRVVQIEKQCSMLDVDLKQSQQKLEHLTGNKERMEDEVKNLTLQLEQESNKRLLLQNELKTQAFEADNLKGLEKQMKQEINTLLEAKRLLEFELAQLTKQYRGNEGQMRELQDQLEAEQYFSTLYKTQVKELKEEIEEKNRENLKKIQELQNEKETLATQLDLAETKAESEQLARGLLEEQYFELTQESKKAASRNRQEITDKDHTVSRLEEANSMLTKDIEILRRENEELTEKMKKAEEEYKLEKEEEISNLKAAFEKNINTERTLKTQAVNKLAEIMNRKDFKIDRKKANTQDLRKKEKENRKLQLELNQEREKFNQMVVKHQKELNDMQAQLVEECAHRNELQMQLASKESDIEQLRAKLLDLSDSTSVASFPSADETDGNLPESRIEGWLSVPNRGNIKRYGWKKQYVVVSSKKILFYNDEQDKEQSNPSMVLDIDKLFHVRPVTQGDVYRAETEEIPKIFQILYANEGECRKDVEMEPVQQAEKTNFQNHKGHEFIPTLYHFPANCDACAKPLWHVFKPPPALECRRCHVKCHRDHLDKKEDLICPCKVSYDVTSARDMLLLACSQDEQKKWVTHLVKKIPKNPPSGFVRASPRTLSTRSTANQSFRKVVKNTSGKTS

SMILES: O=C(Nc1n[nH]c2cc(-c3cc(F)ccc3F)ccc12)C1CC1
- inhibition [1]: 2.49%
- inhibition [2]: 1.39%
- inhibition [3]: 2.28%
- inhibition [4]: 0.64%
- inhibition [5]: 0.86%
- inhibition [6]: 0.31%
- inhibition [7]: 1.63%
- inhibition [8]: 1.04%
- inhibition [9]: 3.43%
- inhibition [10]: -0.13%
- inhibition [11]: 2.43%
- inhibition [12]: 2.46%
- inhibition [13]: 1.25%
- inhibition [14]: 0.34%
- inhibition [15]: 0.08%
- inhibition [16]: 2.01%
- inhibition [17]: 0.16%
- inhibition [18]: 2.72%
- inhibition [19]: 2.32%
- inhibition [20]: 3.84%

SMILES: c1ccc(Oc2ccc(Nc3ncc(-c4ccccc4)o3)cc2)cc1
- inhibition [1]: 4.29%
- inhibition [2]: 4.32%
- inhibition [3]: 4.11%
- inhibition [4]: 1.98%
- inhibition [5]: 3.12%
- inhibition [6]: 0.81%
- inhibition [7]: 1.91%
- inhibition [8]: 0.83%
- inhibition [9]: 1.55%
- inhibition [10]: 0.67%
- inhibition [11]: 0.25%
- inhibition [12]: 2.19%
- inhibition [13]: 2.9%
- inhibition [14]: 6.17%
- inhibition [15]: 2.79%
- inhibition [16]: 3.61%
- inhibition [17]: 3.17%
- inhibition [18]: 0.33%
- inhibition [19]: 3.46%
- inhibition [20]: 1.31%

SMILES: Fc1ccc(-c2ncn(CCCN3CCOCC3)c2-c2ccncc2)cc1
- inhibition [1]: -0.82%
- inhibition [2]: 0.06%
- inhibition [3]: -4.4%
- inhibition [4]: -1.49%
- inhibition [5]: -3.25%
- inhibition [6]: 0.33%
- inhibition [7]: -0.73%
- inhibition [8]: 0.61%
- inhibition [9]: -0.22%
- inhibition [10]: 0.43%
- inhibition [11]: -0.21%
- inhibition [12]: -0.45%
- inhibition [13]: 0.64%
- inhibition [14]: 1.89%
- inhibition [15]: -4.02%
- inhibition [16]: -1.19%
- inhibition [17]: -1.33%
- inhibition [18]: 0.37%
- inhibition [19]: -1.12%
- inhibition [20]: 0.28%

SMILES: NC(=O)c1ccc(Oc2nccc(-c3c(-c4ccc(F)cc4)ncn3C3CCNCC3)n2)cc1
- inhibition [1]: 3.99%
- inhibition [2]: 3.87%
- inhibition [3]: 4.42%
- inhibition [4]: 2.06%
- inhibition [5]: 1.84%
- inhibition [6]: -0.35%
- inhibition [7]: 0.53%
- inhibition [8]: 3.21%
- inhibition [9]: 4.43%
- inhibition [10]: 1.77%
- inhibition [11]: 3.24%
- inhibition [12]: 2.88%
- inhibition [13]: 3.6%
- inhibition [14]: 1.93%
- inhibition [15]: 4.5%
- inhibition [16]: 3.5%
- inhibition [17]: 2.61%
- inhibition [18]: 2.33%
- inhibition [19]: 3.68%
- inhibition [20]: 7.31%
